Source: ChEMBL document CHEMBL1961873, “Compounds: GSK PKIS; Assays: Nanosyn kinase panel” (2012)
“And” between values parts separate entries of the source, which are not always exact repeats. Equal entries are not always repeated.

Tests used:
[1] = test system: Epidermal growth factor receptor (Homo sapiens), P00533 [T790M]; settings: at 1 µM
[2] = test system: Epidermal growth factor receptor (Homo sapiens), P00533 [L858R,T790M]; settings: at 0.1 µM
[3] = test system: Epidermal growth factor receptor (Homo sapiens), P00533 [L858R,T790M]; settings: at 1 µM
[4] = target: Ephrin type-A receptor 2 (Homo sapiens) (UniProt P29317); settings: at 0.1 µM
[5] = target: Ephrin type-A receptor 2 (Homo sapiens) (UniProt P29317); settings: at 1 µM
[6] = target: T1, Ephrin type-A receptor 3 (Homo sapiens) (UniProt P29320); settings: at 0.1 µM
T1 sequence (whole entry): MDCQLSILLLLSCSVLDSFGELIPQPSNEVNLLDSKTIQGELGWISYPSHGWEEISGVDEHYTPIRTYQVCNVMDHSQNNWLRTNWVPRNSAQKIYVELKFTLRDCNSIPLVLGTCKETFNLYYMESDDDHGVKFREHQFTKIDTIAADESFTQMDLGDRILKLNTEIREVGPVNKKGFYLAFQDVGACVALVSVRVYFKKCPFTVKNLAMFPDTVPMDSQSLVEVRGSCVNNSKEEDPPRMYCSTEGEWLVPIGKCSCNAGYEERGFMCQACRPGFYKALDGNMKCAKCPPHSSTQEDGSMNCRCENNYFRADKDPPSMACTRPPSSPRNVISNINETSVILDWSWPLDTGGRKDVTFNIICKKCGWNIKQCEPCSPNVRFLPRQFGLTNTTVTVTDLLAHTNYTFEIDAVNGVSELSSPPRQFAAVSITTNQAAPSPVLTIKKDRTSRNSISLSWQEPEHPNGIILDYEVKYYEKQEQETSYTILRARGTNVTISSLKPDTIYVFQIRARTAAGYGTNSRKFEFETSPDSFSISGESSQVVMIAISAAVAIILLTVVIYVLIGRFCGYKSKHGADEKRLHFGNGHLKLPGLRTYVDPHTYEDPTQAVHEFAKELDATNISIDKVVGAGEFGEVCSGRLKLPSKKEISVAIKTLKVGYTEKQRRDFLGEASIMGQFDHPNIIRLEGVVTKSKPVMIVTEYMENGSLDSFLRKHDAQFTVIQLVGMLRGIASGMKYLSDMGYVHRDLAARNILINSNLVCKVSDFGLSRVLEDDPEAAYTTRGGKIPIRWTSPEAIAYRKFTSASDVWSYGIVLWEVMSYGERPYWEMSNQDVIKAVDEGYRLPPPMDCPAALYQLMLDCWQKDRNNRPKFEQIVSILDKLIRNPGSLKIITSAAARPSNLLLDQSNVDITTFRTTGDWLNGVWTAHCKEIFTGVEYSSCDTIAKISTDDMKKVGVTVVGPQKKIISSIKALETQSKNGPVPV

[7] = target: T1, Ephrin type-A receptor 3 (Homo sapiens); settings: at 1 µM
[8] = target: Ephrin type-A receptor 4 (Homo sapiens) (UniProt P54764); settings: at 0.1 µM
[9] = target: Ephrin type-A receptor 4 (Homo sapiens) (UniProt P54764); settings: at 1 µM
[10] = target: T2, Ephrin type-B receptor 2 (Homo sapiens) (UniProt P29323); settings: at 0.1 µM
T2 sequence (whole entry): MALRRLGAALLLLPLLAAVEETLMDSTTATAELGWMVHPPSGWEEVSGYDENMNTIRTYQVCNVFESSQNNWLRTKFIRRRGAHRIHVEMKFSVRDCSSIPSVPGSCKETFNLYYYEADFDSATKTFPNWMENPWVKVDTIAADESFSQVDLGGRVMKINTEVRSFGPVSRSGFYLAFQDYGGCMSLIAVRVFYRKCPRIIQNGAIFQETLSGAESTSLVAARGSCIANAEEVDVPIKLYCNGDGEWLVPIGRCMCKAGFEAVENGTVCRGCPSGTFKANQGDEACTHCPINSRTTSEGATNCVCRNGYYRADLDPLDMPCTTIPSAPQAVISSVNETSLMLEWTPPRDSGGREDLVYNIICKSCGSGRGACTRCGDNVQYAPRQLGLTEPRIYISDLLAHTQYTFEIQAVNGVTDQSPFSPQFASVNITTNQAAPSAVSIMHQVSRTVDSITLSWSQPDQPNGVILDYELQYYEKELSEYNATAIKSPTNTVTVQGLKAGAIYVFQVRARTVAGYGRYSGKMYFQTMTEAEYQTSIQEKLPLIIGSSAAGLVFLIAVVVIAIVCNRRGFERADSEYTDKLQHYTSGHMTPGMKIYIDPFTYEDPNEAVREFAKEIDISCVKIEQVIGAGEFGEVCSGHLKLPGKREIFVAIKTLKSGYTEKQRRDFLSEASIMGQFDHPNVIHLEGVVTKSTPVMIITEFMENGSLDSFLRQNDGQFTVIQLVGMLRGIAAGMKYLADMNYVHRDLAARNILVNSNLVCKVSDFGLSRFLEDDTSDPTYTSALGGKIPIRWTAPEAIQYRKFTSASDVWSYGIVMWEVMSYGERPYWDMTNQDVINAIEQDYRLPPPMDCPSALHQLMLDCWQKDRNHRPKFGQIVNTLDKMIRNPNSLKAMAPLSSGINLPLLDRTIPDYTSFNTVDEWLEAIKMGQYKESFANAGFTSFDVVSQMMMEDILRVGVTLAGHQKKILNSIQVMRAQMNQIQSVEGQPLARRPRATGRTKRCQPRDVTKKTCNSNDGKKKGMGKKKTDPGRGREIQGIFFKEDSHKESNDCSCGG

[11] = target: T2, Ephrin type-B receptor 2 (Homo sapiens); settings: at 1 µM
[12] = target: T3, Ephrin type-B receptor 3 (Homo sapiens) (UniProt P54753); settings: at 0.1 µM
T3 sequence (whole entry): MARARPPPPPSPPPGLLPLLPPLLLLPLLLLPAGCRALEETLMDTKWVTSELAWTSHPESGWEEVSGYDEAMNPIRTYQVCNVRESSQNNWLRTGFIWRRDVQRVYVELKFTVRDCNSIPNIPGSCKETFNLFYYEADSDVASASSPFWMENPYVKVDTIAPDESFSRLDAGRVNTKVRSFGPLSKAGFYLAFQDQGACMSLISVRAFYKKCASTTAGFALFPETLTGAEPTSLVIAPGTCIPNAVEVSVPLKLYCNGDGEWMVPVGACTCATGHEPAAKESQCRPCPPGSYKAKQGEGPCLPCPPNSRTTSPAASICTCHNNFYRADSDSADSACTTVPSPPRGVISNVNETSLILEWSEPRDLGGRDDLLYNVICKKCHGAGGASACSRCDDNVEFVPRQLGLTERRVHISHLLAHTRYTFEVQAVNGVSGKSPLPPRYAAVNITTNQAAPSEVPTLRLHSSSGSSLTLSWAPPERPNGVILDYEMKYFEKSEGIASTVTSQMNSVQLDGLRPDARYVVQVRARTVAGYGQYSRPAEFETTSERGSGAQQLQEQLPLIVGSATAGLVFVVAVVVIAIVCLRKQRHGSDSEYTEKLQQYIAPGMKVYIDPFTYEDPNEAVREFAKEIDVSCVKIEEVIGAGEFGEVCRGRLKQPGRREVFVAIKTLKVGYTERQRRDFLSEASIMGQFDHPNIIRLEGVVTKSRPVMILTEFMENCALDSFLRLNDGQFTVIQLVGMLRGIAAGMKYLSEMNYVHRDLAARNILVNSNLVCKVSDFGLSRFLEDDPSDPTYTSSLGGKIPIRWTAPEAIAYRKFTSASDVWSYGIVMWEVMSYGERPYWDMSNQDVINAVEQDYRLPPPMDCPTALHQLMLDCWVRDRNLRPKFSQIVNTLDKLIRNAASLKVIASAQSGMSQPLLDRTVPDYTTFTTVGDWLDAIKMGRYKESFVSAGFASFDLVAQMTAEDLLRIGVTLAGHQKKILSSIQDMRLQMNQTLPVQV

[13] = target: T3, Ephrin type-B receptor 3 (Homo sapiens); settings: at 1 µM
[14] = target: T4, Ephrin type-B receptor 4 (Homo sapiens) (UniProt P54760); settings: at 0.1 µM
T4 sequence (whole entry): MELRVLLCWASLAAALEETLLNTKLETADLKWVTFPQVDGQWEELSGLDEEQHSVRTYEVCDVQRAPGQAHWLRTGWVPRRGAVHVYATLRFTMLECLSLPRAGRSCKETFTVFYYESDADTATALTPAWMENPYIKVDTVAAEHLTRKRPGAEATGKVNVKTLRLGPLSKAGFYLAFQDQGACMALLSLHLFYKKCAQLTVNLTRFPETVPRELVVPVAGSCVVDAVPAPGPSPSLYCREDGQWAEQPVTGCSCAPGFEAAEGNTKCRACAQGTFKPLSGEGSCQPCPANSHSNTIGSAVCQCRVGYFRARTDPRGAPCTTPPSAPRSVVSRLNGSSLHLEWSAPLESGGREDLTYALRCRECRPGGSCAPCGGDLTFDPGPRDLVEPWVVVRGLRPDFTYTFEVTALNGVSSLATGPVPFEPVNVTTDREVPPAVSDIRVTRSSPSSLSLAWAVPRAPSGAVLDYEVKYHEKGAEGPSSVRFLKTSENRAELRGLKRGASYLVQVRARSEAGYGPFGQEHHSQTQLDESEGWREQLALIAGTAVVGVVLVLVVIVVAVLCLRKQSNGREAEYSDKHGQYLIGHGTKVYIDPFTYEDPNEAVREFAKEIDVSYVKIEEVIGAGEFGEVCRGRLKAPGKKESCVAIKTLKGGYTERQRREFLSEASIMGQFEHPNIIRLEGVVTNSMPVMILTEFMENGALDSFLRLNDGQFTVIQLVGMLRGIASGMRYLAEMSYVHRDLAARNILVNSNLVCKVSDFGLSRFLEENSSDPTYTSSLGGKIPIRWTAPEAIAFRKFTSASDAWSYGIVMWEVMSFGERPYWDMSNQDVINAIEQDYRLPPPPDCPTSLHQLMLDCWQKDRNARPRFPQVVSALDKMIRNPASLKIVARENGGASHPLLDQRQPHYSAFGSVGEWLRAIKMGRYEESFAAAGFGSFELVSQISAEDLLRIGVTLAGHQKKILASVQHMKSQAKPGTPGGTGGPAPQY

[15] = target: T4, Ephrin type-B receptor 4 (Homo sapiens); settings: at 1 µM
[16] = target: Receptor tyrosine-protein kinase erbB-2 (Homo sapiens) (UniProt P04626); settings: at 0.1 µM
[17] = target: Receptor tyrosine-protein kinase erbB-2 (Homo sapiens) (UniProt P04626); settings: at 1 µM
[18] = target: Receptor tyrosine-protein kinase erbB-4 (Homo sapiens) (UniProt Q15303); settings: at 0.1 µM
[19] = target: Receptor tyrosine-protein kinase erbB-4 (Homo sapiens) (UniProt Q15303); settings: at 1 µM
[20] = target: Tyrosine-protein kinase Fer (Homo sapiens) (UniProt P16591); settings: at 0.1 µM;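 also: reported figures are averaged percent inhibition of FER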
Tyrosine-protein kinase Fer (Homo sapiens), sequence (P16591 whole entry, looked up): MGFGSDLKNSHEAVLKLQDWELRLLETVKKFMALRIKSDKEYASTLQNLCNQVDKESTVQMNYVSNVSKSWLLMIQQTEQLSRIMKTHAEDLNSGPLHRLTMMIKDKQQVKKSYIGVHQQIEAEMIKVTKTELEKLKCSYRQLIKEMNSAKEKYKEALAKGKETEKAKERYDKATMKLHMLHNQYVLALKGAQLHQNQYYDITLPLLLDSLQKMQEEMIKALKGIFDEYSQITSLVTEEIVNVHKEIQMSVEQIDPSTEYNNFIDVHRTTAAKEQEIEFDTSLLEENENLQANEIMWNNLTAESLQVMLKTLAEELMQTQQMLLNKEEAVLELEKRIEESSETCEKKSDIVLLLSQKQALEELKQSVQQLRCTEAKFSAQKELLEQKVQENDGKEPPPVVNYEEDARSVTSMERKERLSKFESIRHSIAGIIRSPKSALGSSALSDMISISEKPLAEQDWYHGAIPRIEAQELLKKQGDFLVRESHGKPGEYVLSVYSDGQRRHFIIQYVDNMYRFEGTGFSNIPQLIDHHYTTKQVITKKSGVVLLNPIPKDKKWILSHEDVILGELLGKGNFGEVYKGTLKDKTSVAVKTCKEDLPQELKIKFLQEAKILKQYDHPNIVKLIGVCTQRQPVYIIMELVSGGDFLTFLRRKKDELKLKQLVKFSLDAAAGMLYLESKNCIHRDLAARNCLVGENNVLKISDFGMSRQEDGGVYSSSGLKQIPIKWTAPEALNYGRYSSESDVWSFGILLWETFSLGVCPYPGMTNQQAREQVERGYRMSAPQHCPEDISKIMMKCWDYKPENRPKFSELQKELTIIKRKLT

Epidermal growth factor receptor (Homo sapiens), P00533 [L858R,T790M], sequence (P00533 whole entry T790M/L858R, looked up): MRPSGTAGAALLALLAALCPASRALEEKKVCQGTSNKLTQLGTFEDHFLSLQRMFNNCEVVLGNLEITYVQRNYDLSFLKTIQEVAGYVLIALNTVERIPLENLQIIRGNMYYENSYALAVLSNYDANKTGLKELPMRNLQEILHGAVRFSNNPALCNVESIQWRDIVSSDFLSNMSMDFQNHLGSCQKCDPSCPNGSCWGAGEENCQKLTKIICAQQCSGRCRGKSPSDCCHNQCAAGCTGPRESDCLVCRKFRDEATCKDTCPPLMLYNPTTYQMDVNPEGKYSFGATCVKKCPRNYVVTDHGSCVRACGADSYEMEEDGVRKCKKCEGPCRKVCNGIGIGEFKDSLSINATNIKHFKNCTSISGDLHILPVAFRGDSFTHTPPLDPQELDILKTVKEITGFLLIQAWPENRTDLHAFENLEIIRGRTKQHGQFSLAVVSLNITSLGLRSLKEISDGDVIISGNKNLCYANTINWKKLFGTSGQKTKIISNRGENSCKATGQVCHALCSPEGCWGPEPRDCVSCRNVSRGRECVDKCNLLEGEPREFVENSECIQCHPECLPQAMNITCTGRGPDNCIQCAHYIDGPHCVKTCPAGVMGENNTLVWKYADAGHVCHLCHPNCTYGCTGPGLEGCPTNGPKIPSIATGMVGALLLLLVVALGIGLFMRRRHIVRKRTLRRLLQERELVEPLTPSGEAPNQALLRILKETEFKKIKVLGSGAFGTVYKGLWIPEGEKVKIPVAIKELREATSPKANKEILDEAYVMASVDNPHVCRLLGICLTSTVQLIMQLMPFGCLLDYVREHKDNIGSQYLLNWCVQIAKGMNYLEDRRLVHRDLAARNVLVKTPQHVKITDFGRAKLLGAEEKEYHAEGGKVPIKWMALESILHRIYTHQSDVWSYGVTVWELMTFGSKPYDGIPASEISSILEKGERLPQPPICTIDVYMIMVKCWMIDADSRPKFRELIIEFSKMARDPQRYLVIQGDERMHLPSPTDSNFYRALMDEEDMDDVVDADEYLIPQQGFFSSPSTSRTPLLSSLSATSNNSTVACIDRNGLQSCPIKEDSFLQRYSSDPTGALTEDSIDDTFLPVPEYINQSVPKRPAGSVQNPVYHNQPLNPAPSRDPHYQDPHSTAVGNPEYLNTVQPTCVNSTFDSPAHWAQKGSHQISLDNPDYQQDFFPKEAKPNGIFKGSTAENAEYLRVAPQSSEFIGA
Receptor tyrosine-protein kinase erbB-4 (Homo sapiens), sequence (Q15303 whole entry): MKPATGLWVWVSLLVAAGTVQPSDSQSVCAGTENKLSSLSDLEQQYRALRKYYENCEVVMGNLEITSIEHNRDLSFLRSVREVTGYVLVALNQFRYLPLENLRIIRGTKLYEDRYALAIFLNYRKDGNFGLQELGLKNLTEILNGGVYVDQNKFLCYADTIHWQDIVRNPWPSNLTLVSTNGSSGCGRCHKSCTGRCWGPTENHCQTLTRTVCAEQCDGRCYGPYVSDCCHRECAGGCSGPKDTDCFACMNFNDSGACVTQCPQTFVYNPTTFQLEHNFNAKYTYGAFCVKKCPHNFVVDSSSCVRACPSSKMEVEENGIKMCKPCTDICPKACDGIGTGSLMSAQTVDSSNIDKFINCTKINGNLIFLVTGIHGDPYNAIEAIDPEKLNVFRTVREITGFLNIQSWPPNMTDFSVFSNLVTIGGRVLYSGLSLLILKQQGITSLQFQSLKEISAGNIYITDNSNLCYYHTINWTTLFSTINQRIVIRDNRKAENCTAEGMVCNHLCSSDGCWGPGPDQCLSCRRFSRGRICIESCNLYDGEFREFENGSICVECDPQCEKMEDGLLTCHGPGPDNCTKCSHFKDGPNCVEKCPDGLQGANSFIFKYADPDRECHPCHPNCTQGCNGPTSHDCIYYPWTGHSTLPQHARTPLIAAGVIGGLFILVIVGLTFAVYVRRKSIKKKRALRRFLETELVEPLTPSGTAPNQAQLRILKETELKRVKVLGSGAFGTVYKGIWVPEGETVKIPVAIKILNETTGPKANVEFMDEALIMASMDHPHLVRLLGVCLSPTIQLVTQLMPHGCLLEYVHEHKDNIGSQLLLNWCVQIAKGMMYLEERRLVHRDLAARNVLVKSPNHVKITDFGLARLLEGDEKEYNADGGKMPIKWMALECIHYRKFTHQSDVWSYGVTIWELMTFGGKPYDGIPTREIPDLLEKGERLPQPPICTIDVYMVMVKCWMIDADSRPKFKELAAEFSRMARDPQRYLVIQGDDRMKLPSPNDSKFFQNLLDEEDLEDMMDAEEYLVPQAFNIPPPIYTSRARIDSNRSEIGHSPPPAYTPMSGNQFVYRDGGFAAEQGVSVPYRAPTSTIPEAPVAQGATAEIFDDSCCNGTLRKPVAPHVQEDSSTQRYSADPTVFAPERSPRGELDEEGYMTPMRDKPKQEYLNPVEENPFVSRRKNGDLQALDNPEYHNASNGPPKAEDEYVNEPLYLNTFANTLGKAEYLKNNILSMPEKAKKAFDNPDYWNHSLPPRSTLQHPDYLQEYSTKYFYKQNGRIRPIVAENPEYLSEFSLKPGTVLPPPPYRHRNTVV
Receptor tyrosine-protein kinase erbB-2 (Homo sapiens), sequence (P04626 whole entry): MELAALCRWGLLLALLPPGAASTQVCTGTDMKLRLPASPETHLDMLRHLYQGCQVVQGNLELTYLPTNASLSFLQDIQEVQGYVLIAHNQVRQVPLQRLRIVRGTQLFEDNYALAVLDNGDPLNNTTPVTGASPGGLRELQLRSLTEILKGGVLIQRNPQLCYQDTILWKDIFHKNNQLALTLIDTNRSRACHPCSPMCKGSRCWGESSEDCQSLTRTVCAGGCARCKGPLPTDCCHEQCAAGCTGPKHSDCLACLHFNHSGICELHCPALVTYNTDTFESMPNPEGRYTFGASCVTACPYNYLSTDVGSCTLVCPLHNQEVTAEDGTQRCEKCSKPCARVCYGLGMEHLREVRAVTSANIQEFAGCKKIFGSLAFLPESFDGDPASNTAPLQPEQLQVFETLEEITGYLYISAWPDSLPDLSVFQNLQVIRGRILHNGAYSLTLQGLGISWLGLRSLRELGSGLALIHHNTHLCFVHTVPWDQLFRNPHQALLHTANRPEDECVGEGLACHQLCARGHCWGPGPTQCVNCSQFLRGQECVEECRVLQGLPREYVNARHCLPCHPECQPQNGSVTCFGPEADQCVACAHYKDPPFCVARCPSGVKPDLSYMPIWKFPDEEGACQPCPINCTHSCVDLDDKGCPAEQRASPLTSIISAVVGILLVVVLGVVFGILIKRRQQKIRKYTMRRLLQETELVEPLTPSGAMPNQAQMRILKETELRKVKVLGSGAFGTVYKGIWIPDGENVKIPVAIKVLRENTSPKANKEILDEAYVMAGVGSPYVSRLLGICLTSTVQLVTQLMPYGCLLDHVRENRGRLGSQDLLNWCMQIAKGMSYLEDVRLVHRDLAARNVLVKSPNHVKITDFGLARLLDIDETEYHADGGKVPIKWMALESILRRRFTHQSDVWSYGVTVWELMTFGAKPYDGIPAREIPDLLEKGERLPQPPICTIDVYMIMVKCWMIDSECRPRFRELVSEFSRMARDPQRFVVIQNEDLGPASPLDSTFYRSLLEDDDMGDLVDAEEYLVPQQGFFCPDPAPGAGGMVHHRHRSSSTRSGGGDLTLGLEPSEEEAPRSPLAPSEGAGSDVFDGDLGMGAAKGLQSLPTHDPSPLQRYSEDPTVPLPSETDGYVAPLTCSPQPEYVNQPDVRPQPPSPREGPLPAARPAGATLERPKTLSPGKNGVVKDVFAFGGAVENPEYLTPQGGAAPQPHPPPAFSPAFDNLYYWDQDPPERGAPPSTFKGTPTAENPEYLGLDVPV

Nc1nccc(-c2c(-c3ccc(F)cc3)ncn2C2CCNCC2)n1
inhibition [1]: -1.82% and -1.43%
inhibition [2]: -3.77% and -2.58%
inhibition [3]: -3.38% and 2.32%
inhibition [4]: -1.11% and -2.31%
inhibition [5]: -3.3% and -3.19%
inhibition [6]: -5.79% and -0.55%
inhibition [7]: -3.63% and 1.63%
inhibition [8]: -7.34% and 0.75%
inhibition [9]: -6.76% and 4.23%
inhibition [10]: -3.07% and 5.6%
inhibition [11]: 3.74% and 17%
inhibition [12]: -8.29% and 1.29%
inhibition [13]: -2.02% and 2.97%
inhibition [14]: -1.79% and 2.99%
inhibition [15]: 1.69% and 3.45%
inhibition [16]: -4.63% and -1.31%
inhibition [17]: -2.23% and 2.46%
inhibition [18]: 3.28%
inhibition [19]: -6.69% and 9.1%
inhibition [20]: -1.84% and 2.2%

CC1(C)CC(n2cnc(-c3ccc(F)cc3)c2-c2ccnc(N)n2)CC(C)(C)N1
inhibition [1]: -1.34%
inhibition [2]: 2.59%
inhibition [3]: 1.85%
inhibition [4]: -2.86%
inhibition [5]: -2.93%
inhibition [6]: -0.75%
inhibition [7]: -0.11%
inhibition [8]: 0.35%
inhibition [9]: -1.89%
inhibition [10]: 0.78%
inhibition [11]: 4.85%
inhibition [12]: 3.09%
inhibition [13]: 1.51%
inhibition [14]: 0.27%
inhibition [15]: 0.62%
inhibition [16]: -1.2%
inhibition [17]: -3.03%
inhibition [18]: 0.19%
inhibition [19]: 3.58%
inhibition [20]: 3.41%

CS(=O)(=O)Nc1ccc(-c2cc(-c3ccccc3)cc(C(N)=O)c2N)cc1
inhibition [1]: -0.33%
inhibition [2]: 1.11%
inhibition [3]: 1.75%
inhibition [4]: -3.41%
inhibition [5]: -2.62%
inhibition [6]: 0.48%
inhibition [7]: -0.2%
inhibition [8]: 1.75%
inhibition [9]: 4.07%
inhibition [10]: 6.68%
inhibition [11]: 5.3%
inhibition [12]: 0.56%
inhibition [13]: 2.36%
inhibition [14]: 0.54%
inhibition [15]: 0.87%
inhibition [16]: 1.08%
inhibition [17]: 6.84%
inhibition [18]: 4.73%
inhibition [19]: 11.9%
inhibition [20]: -2.85%
